Screening data as filed in PubChem.
Shown are actives, neighbours in structure and some others; about 6.6% of the full set was active somewhere.
KB-3-1 cytotox: kills parental KB-3-1 adenocarcinoma cells; AID 1347075; KB-3-1 viability, CellTiter-Glo ATP luminescence, 72 h; actives 1.4% (n = 400,000); Potency, µM (doses to about 46.1 µM), hits mostly cytotoxic; also: % is scaled to controls: 0 for no effect and ±100 for the full control effect; nearly all actives have a fitted effect of over 60% in size
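Screening of KB-3-1 cells (DMEM, 10% FBS, phenol-red free) ran from lowest to highest compound concentration; after 72 h at 37 °C viability was read luminescently and curves fitted.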
HT1080-NT tox: kills 2HG-producing HT-1080-NT fibrosarcoma cells; HT-1080-NT fibrosarcoma viability, CellTiter-Glo ATP luminescence, 48 h; actives 1.6% (n = 360,000); AID 686970; Potency, µM (titrated, usually from 46.1 µM), without a hit: top-dose activity, negative = less viability, usual class: cytotoxic;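 also: NT is the 2HG producing partner of a matched IDH1 knockdown line; 0% = DMSO-treated cells and -100% = media-only wells without cells; nearly all actives have a fitted effect of over 55% in size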
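Read-out is CellTiter-Glo luminescence after 10 minutes at room temperature, following 48 hours' compound treatment of HT-1080-NT cells (750 cells/well, RPMI, 5% FBS, 37 degrees C).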
HT1080 IDH1KD tx: HT-1080 IDH1 knockdown cell toxicity (counter line) | HT-1080 IDH1 knockdown viability, ATP luminescence, 48 h | Potency, µM (series often up to 46.1 µM), for the others: top-dose activity, negative = toxicity, hits mostly cytotoxic | actives 2% (n = 360,000);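 also: 0% = DMSO wells and -100% = cell-free medium wells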
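IDH1KD HT-1080 cells, 750/well, RPMI + 5% FBS; compound pinned after 2 h settling; 48 h, 37 °C; CellTiter-Glo luminescence; % activity normalised to DMSO and no-cell wells; curves fitted, classed by r2 and efficacy.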
HepG2 viability: kills HepG2 cells in TGF-b inhibitor counter-screen; HepG2 CAGA-GFP viability, ATP luminescence, 18 h; actives 0.76% (n = 410,000); Potency, µM (highest dose often 46.1 µM), for the others: top-dose activity change, negative = cytotoxicity, most hits filed as cytotoxic
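CellTiter-Glo luminescence gave cytotoxicity after 18 hours at 37 degrees C. The cells were HepG2 CAGA-GFP in 1% FBS DMEM, stimulated with 500 pg/mL TGF-beta after compound addition. %Activity was normalised to no-cell wells (complete cell-killing) and DMSO (no toxicity), and curves were fitted and classified.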
TGFb SMAD3 inh: inhibitors of TGF-b signaling. HepG2 CAGA-GFP TGF-b/SMAD3 reporter, GFP fluorescence, 18 h; TGF-beta stimulated, 500 pg/mL final. Potency, µM (top dose mostly 46.1 µM), inactives show top-dose activity, negative = inhibition, hits mostly inhibitors. actives 1.2% (n = 410,000). AID 588855; also: % is scaled to controls: 0 for no effect and ±100 for the full control effect; nearly all actives have a fitted effect of over 65% in size
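HEPG2 CAGA-GFP, 1000 cells/well; 2 h settle, 37 C; cpd via pin tool; TGF-b 500 pg/mL final; 18 h, 37 C; GFP imaging ex488/em500-530; %Activity normalised to -TGF-b and +DMSO controls; CRC fit, curve class.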
KB-V1 cytotox: kills drug-selected multidrug resistant KB-V1 cells; KB-V1 MDR cells viability, CellTiter-Glo, 72 h; actives 3.4% (n = 400,000); Potency, µM (highest dose often 46.1 µM), usual class: cytotoxic; also: % is scaled to controls: 0 for no effect and ±100 for the full control effect; nearly all actives have a fitted effect of over 60% in size
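Drug-selected KB-V1 cells, grown in DMEM lacking phenol red with 10% FBS, receive compound titrations; after three days at 37 degrees C, surviving cell ATP is quantified by CellTiter-Glo luminescence and responses normalized and curve-fitted.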
* marks the source's active call; other numbers are inactive results; ! = not active in a repeat. Calls follow the shape of the dose curve; as a rule, active = well fitted curve in the direction sought with a large enough effect; inconclusive = small, poorly fitted or top-dose-only effect, or another doubt; inactive = no such curve, though single readings can be large; an effect the other way counts as inactive or inconclusive. Potency is read from the fitted curve at half-maximal effect.

How did COc1cc(Cl)cc(/C=C/c2ccc3ccccc3n2)c1OC(C)=O do in these assays?
KB-3-1 cytotox: inactive; HT1080-NT tox: 15µM*; HT1080 IDH1KD tx: 15µM*; HepG2 viability: -67%; TGFb SMAD3 inh: -6%; KB-V1 cytotox: inactive

What do the screens show for `Cc1onc(-c2ccccc2Cl)c1C(=O)N/N=C(\N)COc1ccc(Cl)cc1`?
KB-3-1 cytotox: inconclusive; HT1080-NT tox: -5%; HT1080 IDH1KD tx: inconclusive; HepG2 viability: 6%; TGFb SMAD3 inh: inconclusive; KB-V1 cytotox: 15µM*

What do the screens show for `COc1ccc(CN(C)c2ccc(-c3nc(C)no3)cc2[N+](=O)[O-])cc1`?
KB-3-1 cytotox: inconclusive; HepG2 viability: -47%; TGFb SMAD3 inh: inconclusive; KB-V1 cytotox: inconclusive

What do the screens show for `Cc1ccc(NC(NC(=O)Cc2ccccc2)C(Cl)(Cl)Cl)cc1` (stereo not given)?
KB-3-1 cytotox: inconclusive; HT1080-NT tox: 4%; HT1080 IDH1KD tx: 9%; HepG2 viability: -1%; TGFb SMAD3 inh: -19%; KB-V1 cytotox: 15µM*

Results for OCC1(CCOc2ccccc2)CCN(Cc2cn[nH]c2-c2ccc(F)cc2)CC1 ?
KB-3-1 cytotox: inactive; HT1080-NT tox: inconclusive; HT1080 IDH1KD tx: 23µM*; HepG2 viability: -33%; TGFb SMAD3 inh: inconclusive; KB-V1 cytotox: inactive

What do the screens show for `Cc1ccc(N=N/C(=C\O)C(=O)c2ccncc2)cc1`?
KB-3-1 cytotox: inactive; HT1080-NT tox: 26µM*; HT1080 IDH1KD tx: 16µM*; HepG2 viability: -40%; TGFb SMAD3 inh: 10%; KB-V1 cytotox: inactive

What do the screens show for `Cc1ccc(NC(=O)Cn2nc(C)c3nn(-c4ccc(Cl)cc4)c(C)c3c2=O)cc1C`?
HepG2 viability: -1%; TGFb SMAD3 inh: inconclusive

How did Cc1ccc2c(c1)-c1onc(C(=O)N3CCN(c4ccc(Cl)cc4)CC3)c1CO2 do in these assays?
KB-3-1 cytotox: inactive; HepG2 viability: 1%; TGFb SMAD3 inh: -1%; KB-V1 cytotox: inactive

How did Cc1ccc(CNC(=O)CSCc2nc(-c3cccc(C)c3)oc2C)cc1 do in these assays?
KB-3-1 cytotox: inconclusive; HepG2 viability: -26%; TGFb SMAD3 inh: inconclusive; KB-V1 cytotox: inactive

How did CC(C)(C)N1CC(c2nc3ccccc3n2Cc2ccc(Cl)cc2)CC1=O (stereo not given) do in these assays?
KB-3-1 cytotox: inactive; HT1080-NT tox: -17%; HT1080 IDH1KD tx: -29%; HepG2 viability: -22%; TGFb SMAD3 inh: -18%; KB-V1 cytotox: 15µM*

How did Cc1ccc(-c2cc(C(F)F)n3ncc(C(=O)N4CCCc5ccccc54)c3n2)cc1 do in these assays?
KB-3-1 cytotox: inactive; HT1080-NT tox: -2%; HT1080 IDH1KD tx: -2%; HepG2 viability: -27%; TGFb SMAD3 inh: -4%; KB-V1 cytotox: inactive

Results for COc1ccc(S(=O)(=O)N2CCOCC2)cc1C(=O)NCc1c(C)nn(Cc2ccccc2)c1C ?
KB-3-1 cytotox: inactive; HT1080-NT tox: 0%; HT1080 IDH1KD tx: 6%; HepG2 viability: 10%; TGFb SMAD3 inh: 6%; KB-V1 cytotox: inconclusive

Results for COc1ccc2ccccc2c1-c1sc(Nc2ccccc2)n[n+]1-c1ccc(F)cc1 ?
KB-3-1 cytotox: inactive; HT1080-NT tox: inconclusive; HT1080 IDH1KD tx: inconclusive; HepG2 viability: 11µM*; TGFb SMAD3 inh: inconclusive; KB-V1 cytotox: inactive

How did CNS(=O)(=O)c1ccc(N2CCCC2)c([N+](=O)[O-])c1 do in these assays?
KB-3-1 cytotox: inactive; HT1080-NT tox: 1%; HT1080 IDH1KD tx: 4%; HepG2 viability: -10%; TGFb SMAD3 inh: -10%; KB-V1 cytotox: inactive

What do the screens show for `Cc1ccc(NC(=O)c2cc(S(=O)(=O)N3CCc4ccccc43)cn2C)c(Cl)c1`?
HepG2 viability: -7%; TGFb SMAD3 inh: inconclusive

What do the screens show for `O=C(NCc1cccs1)C1CCN(c2nc3ccccc3o2)CC1`?
KB-3-1 cytotox: inactive; HT1080-NT tox: -1%; HT1080 IDH1KD tx: -6%; HepG2 viability: -8%; TGFb SMAD3 inh: 6%; KB-V1 cytotox: inactive

How did O=C(NC1(C(F)(F)F)N=C(c2ccccc2)NC1=O)c1ccccc1F (stereo not given) do in these assays?
KB-3-1 cytotox: inactive; HT1080-NT tox: 2%; HT1080 IDH1KD tx: 5%; HepG2 viability: 15%; TGFb SMAD3 inh: 1%; KB-V1 cytotox: inactive

How did Cc1sc2ncnc(Nc3ccccc3)c2c1C do in these assays?
KB-3-1 cytotox: inactive; HT1080-NT tox: -9%; HT1080 IDH1KD tx: 4%; HepG2 viability: -24%; TGFb SMAD3 inh: 2%; KB-V1 cytotox: inactive

What do the screens show for `COc1ccc(C)cc1-n1nnnc1SCc1nc(N)nc(N(C)C)n1`?
KB-3-1 cytotox: inactive; HT1080-NT tox: inconclusive; HT1080 IDH1KD tx: inconclusive; HepG2 viability: -37%; TGFb SMAD3 inh: 11µM*; KB-V1 cytotox: inactive

How did CCCOC(=O)N[C@@H]1C(=O)N2C(C(=O)OCCC)=C(C)CS[C@H]12 do in these assays?
KB-3-1 cytotox: 16µM*!; HT1080-NT tox: inconclusive; HT1080 IDH1KD tx: -3%; HepG2 viability: -26%; TGFb SMAD3 inh: -10%; KB-V1 cytotox: inconclusive

How did O=S(=O)(c1ccc(Cl)c(NC(=S)N/N=C/c2ccc(O)cc2)c1)N1CCOCC1 do in these assays?
KB-3-1 cytotox: inconclusive; HT1080-NT tox: -21%; HT1080 IDH1KD tx: -15%; HepG2 viability: -16%; TGFb SMAD3 inh: inconclusive; KB-V1 cytotox: 21µM*

Results for Cc1[nH]n(-c2ccccc2)c(=O)c1/C=N/NC(=O)c1ccc(O)cc1O ?
KB-3-1 cytotox: inconclusive; HT1080-NT tox: inconclusive; HT1080 IDH1KD tx: 23µM*; HepG2 viability: -19%; TGFb SMAD3 inh: -3%; KB-V1 cytotox: inconclusive

How did Cc1cccc(N(C)S(=O)(=O)c2nnc(NC(=O)C(C)Oc3ccccc3)s2)c1 (stereo not given) do in these assays?
HepG2 viability: -29%; TGFb SMAD3 inh: -11%

Results for COc1ccc(-c2nc(CSCC(=O)NCCc3ccccc3)c(C)o2)cc1 ?
KB-3-1 cytotox: inconclusive; HepG2 viability: -41%; TGFb SMAD3 inh: inconclusive; KB-V1 cytotox: inactive

How did Cc1cccc(N2CCN(C(=O)CN3CCSc4ccccc43)CC2C)c1 (stereo not given) do in these assays?
KB-3-1 cytotox: inactive; HepG2 viability: -17%; TGFb SMAD3 inh: -5%; KB-V1 cytotox: inconclusive

How did Cc1cc(C)c2cc(CN(CCN3CCCC3)C(=O)Nc3ccc(F)cc3)c(=O)[nH]c2c1 do in these assays?
KB-3-1 cytotox: inconclusive; HT1080-NT tox: inconclusive; HT1080 IDH1KD tx: 18µM*; HepG2 viability: -37%; TGFb SMAD3 inh: inconclusive; KB-V1 cytotox: inactive

What do the screens show for `Cc1ccc2nc(N(CCN(C)C)C(=O)C3CCN(S(=O)(=O)c4cccs4)CC3)sc2c1`?
KB-3-1 cytotox: inactive; HT1080-NT tox: -13%; HT1080 IDH1KD tx: -4%; HepG2 viability: -22%; TGFb SMAD3 inh: -12%; KB-V1 cytotox: inactive

What do the screens show for `CC1(C(=O)NS(=O)(=O)c2ccc(F)cc2F)CCN1C(=O)CC1CCCCC1` (stereo not given)?
KB-3-1 cytotox: inactive; HT1080-NT tox: 1%; HT1080 IDH1KD tx: 22%; HepG2 viability: 0%; TGFb SMAD3 inh: 10%; KB-V1 cytotox: inactive
